Most compounds without a hit are left out; they make up all but 12% or so of the library.
BAZ2B inh = qHTS Assay for Inhibitors of BAZ2B; AID 504333, 2011; AlphaScreen BAZ2B-H3K14Ac peptide displacement; Bromodomain adjacent to zinc finger domain protein 2B (Homo sapiens), Q9UIF8; 360,000 compounds, 4.4% hits; Potency, µM (doses to about 114 µM), without a hit: top-dose activity change, negative = inhibition, most hits filed as inhibitors; note: potency is the fitted concentration of half-maximal effect; % is set by controls: 0 for no effect and ±100 for the full control effect; nearly all actives have a fitted effect of over 60% in size
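Complex of BAZ2B and biotin-H3K14Ac (50 nM apiece) forms over 30 min at RT, then faces library compounds up to 110 uM for another 30 min; AlphaScreen beads added, 20 min dark incubation, luminescence read.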
Sfp PPTase inh = qHTS Assay for Inhibitors of Bacillus subtilis Sfp phosphopantetheinyl transferase (PPTase); 4'-phosphopantetheinyl transferase ffp (Bacillus subtilis), Q9F4F7; Biochemical Sfp PPTase activity, qHTS; Potency, µM, for inactives: largest response in the series, negative = inhibition, most hits filed as inhibitors; 310,000 compounds, 3.5% hits;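 note: the enzyme is Sfp with the accession as filed and its product quenches rhodamine fluorescence; potency is the fitted concentration of half-maximal effect; 0% = enzyme reaction without inhibitor and -100% = no enzyme wells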
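Buffer: 50 mM Hepes-Na pH 7.6, 10 mM MgCl2, 0.01% Nonidet P-40, 0.01% BSA. Enzyme 15 nM, pre-exposed to compound 15 min; substrates then added and fluorescence change tracked over 30 min.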
HP1b chromo inh = HTS for Inhibitors of HP1-beta Chromodomain Interactions with Methylated Histone Tails. AlphaScreen HP1-beta / biotin-H3K9me3 peptide binding. Potency, µM (highest dose often 114 µM), inactives show at the highest dose activity change, negative = inhibition, most hits filed as inhibitors. AID 540317, 2011. 390,000 compounds, 0.56% hits; note: potency is the fitted concentration of half-maximal effect; nearly all actives have a fitted effect of over 70% in size
Target sequence (P83916 whole entry, looked up): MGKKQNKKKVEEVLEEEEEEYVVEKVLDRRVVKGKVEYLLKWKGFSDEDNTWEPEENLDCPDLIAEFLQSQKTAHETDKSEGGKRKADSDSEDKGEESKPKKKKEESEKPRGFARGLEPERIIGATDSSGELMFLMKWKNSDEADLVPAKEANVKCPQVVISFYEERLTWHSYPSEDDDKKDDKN
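AlphaScreen: HP1-beta (50 nM) preformed 30 min with biotin-H3(1-18)K9me3 peptide (50 nM) in PBS pH 7.4, 0.01% Tween-20. Compound added for 30 min at RT, then streptavidin donor/nickel chelate acceptor beads (10 ug/mL) for 30 min.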
JMJD2A Tudor = qHTS Assay for Inhibitors of JMJD2A-Tudor Domain; Lysine-specific demethylase 4A (Homo sapiens), O75164; AlphaScreen JMJD2A-Tudor / H3K4me3 peptide binding; 390,000 compounds, 4.4% hits; Potency, µM (top dose mostly 114 µM), inactives show at the top dose activity change, negative = inhibition, hits mostly inhibitors; AID 504339, 2011; note: potency is the fitted concentration of half-maximal effect; % is set by controls: 0 for no effect and ±100 for the full control effect; nearly all actives have a fitted effect of over 50% in size
G9a block = qHTS Assay for Inhibitors of Histone Lysine Methyltransferase G9a; Potency, µM (highest dose often 102 µM), without a hit: at the highest dose activity, negative = inhibition, hits mostly inhibitors; 350,000 compounds, 8.8% hits; G9a H3K9 monomethylation, AlphaScreen, 2 h; Histone-lysine N-methyltransferase EHMT2 (Homo sapiens), Q96KQ7; note: potency is the fitted concentration of half-maximal effect; % is set by controls: 0 for no effect and ±100 for the full control effect; nearly all actives have a fitted effect of over 75% in size
Target sequence (Q96KQ7 913-1193 limits assumed): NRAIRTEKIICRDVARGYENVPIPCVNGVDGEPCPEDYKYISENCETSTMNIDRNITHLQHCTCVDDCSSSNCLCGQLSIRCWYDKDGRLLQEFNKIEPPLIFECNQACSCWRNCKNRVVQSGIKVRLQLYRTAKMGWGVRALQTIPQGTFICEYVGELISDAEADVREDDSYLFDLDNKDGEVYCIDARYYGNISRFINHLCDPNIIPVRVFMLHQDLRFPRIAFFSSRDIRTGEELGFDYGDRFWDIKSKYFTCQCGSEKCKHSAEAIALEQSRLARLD
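AlphaScreen read-out: biotin-H3K9 peptide (500 nM) methylation by 20 nM enzyme with 20 uM SAM, 2 h at room temperature after 15 min compound preincubation; anti-monomethyl H3K9 antibody plus donor/acceptor beads, 10 min dark.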
Sfp PPTase conf = Confirmation qHTS Assay for Inhibitors of Bacillus subtilis Sfp phosphopantetheinyl transferase (PPTase); Sfp PPTase enzymatic assay, qHTS titration; Potency, µM (titrated, usually from 114 µM), without a hit: at the top dose activity change, negative = inhibition, most hits filed as inhibitors; 380 compounds, 79% hits; shares compounds with Sfp PPTase inh;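 note: potency is the fitted concentration of half-maximal effect; plate controls were uninhibited Sfp reaction for no effect and no enzyme control for full effect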
Target sequence (Q9F4F7 whole entry, looked up): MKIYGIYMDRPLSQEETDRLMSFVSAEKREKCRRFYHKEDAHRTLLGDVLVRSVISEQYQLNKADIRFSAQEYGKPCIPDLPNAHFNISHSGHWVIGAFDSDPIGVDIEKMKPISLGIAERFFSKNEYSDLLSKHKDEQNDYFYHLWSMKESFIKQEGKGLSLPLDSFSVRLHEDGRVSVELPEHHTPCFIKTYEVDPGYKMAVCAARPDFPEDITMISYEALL
Sfp gel assay = Gel-Based Assay for Inhibitors of Bacillus subtilis Sfp phosphopantetheinyl transferase (PPTase); purified Sfp, gel-based phosphopantetheinylation read-out; 210 compounds, 20% hits; shares compounds with Sfp PPTase inh; Potency, µM, most hits filed as inhibitors;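 active = potency below 100 µM; inconclusive = dose-dependent response but potency above 100 µM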;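 note: band intensities scaled against SCH202676 control wells before curve fitting; potency is an IC50 for inhibitors of Sfp transfer activity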
An asterisk follows results filed as active; ! = not active in a repeat; [ ] = another dose, or the depositor's remark. Unless noted, calls come from the whole dose curve; as a rule, active = well fitted curve in the direction sought with a large enough effect; inconclusive = small, poorly fitted or top-dose-only effect, or another doubt; inactive = no such curve, though single readings can be large; an effect the other way counts as inactive or inconclusive.

For CCCCc1ccc(S(=O)(=O)Nc2nnc(C)s2)cc1 the results were BAZ2B inh 55%, Sfp PPTase inh -15%, HP1b chromo inh 37% and JMJD2A Tudor -29%.
Screening CC1Cn2c(nnc2-c2cc3ccccc3cc2O)S1 (stereo not given) returned BAZ2B inh -8%, Sfp PPTase inh -17%, HP1b chromo inh 15%, JMJD2A Tudor -32% and G9a block inconclusive.
For CCOc1ccccc1NC(=O)c1c(NC(=O)CCC(=O)O)sc2c1CCCCC2 the results were BAZ2B inh inconclusive, Sfp PPTase inh 13µM*, HP1b chromo inh -24%, JMJD2A Tudor 45µM*, G9a block 25µM*, Sfp PPTase conf 24µM* and Sfp gel assay inactive.
Nc1nc(N)c2nc(-c3ccccc3)c(N)nc2n1 was read as BAZ2B inh 12%, Sfp PPTase inh 4%, HP1b chromo inh 22%, JMJD2A Tudor -20% and G9a block -4%[59 µM].
CCN(CC)CCOCCOC(=O)C1(c2ccccc2)CCCC1 was read as Sfp PPTase inh 50µM*!, HP1b chromo inh 12%, JMJD2A Tudor 32µM*, G9a block 30µM*!, Sfp PPTase conf inconclusive and Sfp gel assay inactive.
For Cc1ccc(/C=C/C(=O)NCCc2ccccc2)o1 the results were BAZ2B inh inconclusive, Sfp PPTase inh 7.9µM*, HP1b chromo inh inconclusive, JMJD2A Tudor 28µM*, G9a block 8.9µM* and Sfp PPTase conf 19µM*.
For Fc1ccc(Br)cc1C1C=C(c2ccc(Br)s2)Nc2ncnn21 (stereo not given) the results were BAZ2B inh inconclusive, Sfp PPTase inh 56µM*, HP1b chromo inh 19%, JMJD2A Tudor inconclusive and G9a block 10µM*.
`CN1CCN(/N=C/c2nc(-c3ccccc3Cl)n3ccccc23)CC1` gave BAZ2B inh -9%, Sfp PPTase inh 14%, HP1b chromo inh -11%, JMJD2A Tudor -31% and G9a block 28µM*.
Screening CCOc1ccc2nc(SCC(=O)c3ccc(C)s3)sc2c1 returned BAZ2B inh 24%, Sfp PPTase inh 18µM*, HP1b chromo inh 79%, JMJD2A Tudor -2%, G9a block inconclusive, Sfp PPTase conf inconclusive and Sfp gel assay inactive.
COc1ccc(-c2[nH]c(-c3cccc(OC)c3)nc2SCC(=O)NC2CCCC2)cc1 was read as BAZ2B inh inconclusive, Sfp PPTase inh 4%, HP1b chromo inh 18%, JMJD2A Tudor inconclusive and G9a block 79µM*!.
`Nc1nc(NCC2CCC(CNS(=O)(=O)c3cccc4ccccc34)CC2)nc2ccccc12` (stereo not given) gave Sfp PPTase inh 28µM*, G9a block 25µM*, Sfp PPTase conf 47µM* and Sfp gel assay 56µM*.
For COC(=O)c1sc(NC(=O)c2cc(-c3ccccc3)nc3ccccc23)c(C#N)c1C the results were BAZ2B inh -33%, Sfp PPTase inh 0.63µM*, HP1b chromo inh 7.9µM*, JMJD2A Tudor -3%[57.1 µM], G9a block inconclusive and Sfp PPTase conf 8.3µM*.
For CCOc1ccc(C2/C(=C(\O)c3ccc4c(c3)OCCO4)C(=O)C(=O)N2CCN2CCOCC2)cc1OCC (stereo not given) the results were BAZ2B inh -25%, Sfp PPTase inh 25%, HP1b chromo inh 43%, JMJD2A Tudor -10% and G9a block inconclusive.
Screening Cc1cccc2c(=O)c(Br)c(C)n(Cc3ccccc3)c12 returned BAZ2B inh -7%, Sfp PPTase inh 11%, HP1b chromo inh 49% and JMJD2A Tudor 14%.
Screening Cc1c(Cl)cccc1NC(CC(=O)c1ccccc1)C(=O)O (stereo not given) returned BAZ2B inh -19%, Sfp PPTase inh 7.9µM*, HP1b chromo inh 19%, JMJD2A Tudor -21%, G9a block inconclusive, Sfp PPTase conf 11µM* and Sfp gel assay inactive.
`CCCC[C@@H]1C[C@H]1C(NC(=O)c1cccs1)c1ccccc1C(F)(F)F` (stereo not given in full) gave Sfp PPTase inh 20%.
Screening Cc1ccnc(NC(c2ccccc2O)c2oc(CO)cc(=O)c2O)c1 (stereo not given) returned BAZ2B inh inconclusive, Sfp PPTase inh 10µM*, HP1b chromo inh 1%, JMJD2A Tudor -17% and G9a block 0.89µM*.
CCN(CC(=O)Nc1ccc(NC(C)=O)cc1)C(=O)c1c(-c2c(F)cccc2Cl)noc1C was read as BAZ2B inh -23%, Sfp PPTase inh 12%, HP1b chromo inh 25%, JMJD2A Tudor -4% and G9a block 25%.
Screening Cc1[nH][nH]c(=O)c1C(c1ccc(N(C)C)c(Br)c1)c1c(C)[nH][nH]c1=O returned BAZ2B inh -9%, Sfp PPTase inh -19%, HP1b chromo inh 8% and JMJD2A Tudor inconclusive.
COc1cccc(CC2(CO)CCCN(Cc3c(C)cc(C)cc3-n3cccn3)C2)c1 (stereo not given) was read as BAZ2B inh -2%, Sfp PPTase inh 2%, HP1b chromo inh 12%, JMJD2A Tudor -27% and G9a block -27%.
Screening N#Cc1ccccc1NC(=O)c1cc2c(=O)n3ccccc3nc2s1 returned BAZ2B inh -5%, HP1b chromo inh 14%, JMJD2A Tudor -3% and G9a block -36%[59 µM].
For O=C(CC(Nc1ccc(Cl)cc1)C(=O)O)c1ccccc1 (stereo not given) the results were BAZ2B inh -2%, Sfp PPTase inh 7.1µM*, HP1b chromo inh 30%, JMJD2A Tudor -9%, G9a block 2.2µM*, Sfp PPTase conf inconclusive and Sfp gel assay inconclusive.
Screening O=C(c1ccccc1)c1c[nH]c(C(=O)NCCCN2CCOCC2)c1 returned BAZ2B inh 3%, Sfp PPTase inh 2%, HP1b chromo inh 24% and JMJD2A Tudor 7%.
O=C(CNC(=O)c1ccccc1)OCc1cc(=O)n2ccsc2n1 was read as BAZ2B inh -2%, HP1b chromo inh -22%, JMJD2A Tudor -20% and G9a block 9%[59 µM].

From PubChem
